Bioassay records as filed in PubChem.
In the library only some 2.4% were active in any assay of this set; here they are far more common.
Cruzain inh Det: blocks cruzain activity in presence of Triton detergent; P25779; purified cruzain, Z-FR-AMC fluorescence, 0.01% Triton; Potency, µM, inactives show max response, negative = inhibition, hits mostly inhibitors; actives 0.43% (n = 200,000); AID 1478;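 note: plate controls were neutral wells for no effect and buffer without enzyme for full effect; nearly all actives have a fitted effect of over 40% in size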
Target sequence (P25779 123-467 limits assumed): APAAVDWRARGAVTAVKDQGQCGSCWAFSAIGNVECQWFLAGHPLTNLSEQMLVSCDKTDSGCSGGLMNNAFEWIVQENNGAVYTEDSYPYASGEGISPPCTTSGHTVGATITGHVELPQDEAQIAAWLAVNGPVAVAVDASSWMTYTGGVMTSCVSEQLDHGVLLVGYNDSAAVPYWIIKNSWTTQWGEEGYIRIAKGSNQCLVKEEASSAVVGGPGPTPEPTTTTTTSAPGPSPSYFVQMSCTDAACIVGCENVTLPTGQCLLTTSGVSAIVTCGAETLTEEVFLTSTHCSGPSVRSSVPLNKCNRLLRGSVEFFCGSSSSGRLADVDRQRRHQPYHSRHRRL
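Purified cruzain (1.5 nM final) was preincubated with compounds for 15 min at room temperature in 100 mM sodium acetate pH 5.5, 5 mM DTT, 0.01% Triton X-100. Reaction started with 2 uM Z-FR-AMC; AMC fluorescence change over 60 s gave activity.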
Cruzain inh noDet: blocks cruzain activity in detergent-free assay; P25779; purified cruzain, Z-FR-AMC fluorescence, no detergent; Potency, µM, for the others: max response, negative = inhibition, hits mostly inhibitors; actives 2.3% (n = 200,000);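 note: plate controls were enzyme without inhibitor for no effect and buffer without enzyme for full effect; nearly all actives have a fitted effect of over 40% in size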
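Purified cruzain at 1.5 nM, pre-incubated 15 min with compound at room temperature in 100 mM sodium acetate pH 5.5, 5 mM DTT, 0.00005% Triton X-100. Reaction started with 2 uM Z-FR-AMC; AMC fluorescence increase over 60 s gives rate.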
* marks the source's active call; other numbers are inactive results; ? = inconclusive. Calls come from the whole dose curve; as a rule, active = well fitted curve in the direction sought with a large enough effect; inconclusive = small, poorly fitted or top-dose-only effect, or another doubt; inactive = no such curve, though single readings can be large; an effect the other way counts as inactive or inconclusive. Potency is the fitted concentration of half-maximal effect.

SMILES | Cruzain inh Det | Cruzain inh noDet
Cc1csc(NC(=O)/C=C/c2ccc3c(c2)OCO3)n1 | -9% | -14%
CCc1nnc(NC(=O)CN2C(=O)/C(=C/c3cc(OC)c(OC)c(OC)c3)SC2=S)s1 | ? | 9%
CN1CCC(=NNC(=O)CN(c2ccc(Oc3ccccc3)cc2)S(C)(=O)=O)CC1 | -1% | -4%
Cc1cccc(OCCCn2c(CCNC(=O)C(C)(C)C)nc3ccccc32)c1 | -3% | ?
Cc1ccc(Nc2c(-c3c[nH]c4ccccc34)nc3cc(C)ccn23)cc1 | -10% | ?
CCOc1ccc(NC(=O)c2cnc(Nc3ccccc3OC)c3ccccc23)cc1 | -1% | 6%
CCOC(=O)c1c(NC(=S)Nc2ccc(Cl)cc2)sc(C)c1C | -4% | 4µM*
Cc1cc(C)nc(NC(=O)COc2ccc(Cl)cc2)c1 | 0% | -1%
CC1=CN2C(=N)/C(=C/c3ccc(C)o3)C(=O)N=C2S1 | -9% | -11%
Cc1sc(NC(=O)c2cc3ccccc3oc2=O)c(C(=O)OC(C)C)c1-c1ccccc1 | -1% | 3.2µM*
COc1ccc(-n2nc(C(=O)Nc3cc(C)ccn3)c3c4ccccc4n(C)c3c2=O)cc1Cl | 0% | -2%
CCOc1ccc(C(=O)CSc2nnc3cc(C)c4ccccc4n23)cc1 | -3% | ?
CC(=O)Nc1c(C)nn(-c2ccccc2)c1N1CCC(C(=O)NCc2cccc(Cl)c2)CC1 | -14% | ?
Cc1ccc(C)c(NC(=O)Cn2c(-c3nonc3N)nc3ccccc32)c1 | -1% | 3%
N=c1oc2ccc3ccccc3c2cc1-c1nc(-c2ccccc2)cs1 | -5% | 25µM*
O=C(/C=C/c1cccc(Cl)c1)Nn1c(-c2cccs2)nc2ccccc2c1=O | -5% | 13µM*
O=C(Nc1ccccc1C(=O)NCC1CCCO1)c1ccc(Cl)cc1Cl (stereo not given) | 0% | 4%
Cc1ccc(C)c(CN2C(=O)C3(c4ccccc42)N(c2cccc(C(F)(F)F)c2)C(=O)CS3(=O)=O)c1 (stereo not given) | -6% | 1.3µM*
Cc1ccc(NC(=O)CCCN2C(=O)/C(=C/C=C/c3ccccc3)SC2=S)cc1 | -7% | 32µM*
Cc1ccc(N2C(=O)N(Cc3cc(=O)n4ccccc4n3)c3ccccc3S2(=O)=O)cc1Cl | -2% | 26%
CSc1ccccc1NC(=O)Nc1ccc(F)c(Cl)c1 | -6% | 2%
CCOC(=O)c1c(-c2ccc(C)o2)csc1NC(=S)NC(=O)c1ccccc1Br | -3% | 32µM*
O=C(Nc1nnc(COc2ccc(Cl)cc2)s1)c1ccc([N+](=O)[O-])cc1 | 4% | -9%
Cc1cc(C)cc(Oc2coc3cc(OCC(=O)NC4CCCCC4)ccc3c2=O)c1 | -1% | 5%
C=CCNC(=O)c1ccc(-c2nc(-c3ccc(Cl)cc3Cl)cs2)cc1 | 4% | -15%
SMILES | Cruzain inh Det | Cruzain inh noDet
COC(=O)c1ccccc1NC(=O)CN1C(=O)C2CCCN2c2ncc(Cl)cc21 (stereo not given) | -2% | 10µM*
COc1ccc(-c2nnc(SCC(=O)Nc3cc(F)ccc3C)o2)cc1 | 4% | 2%
Cc1cccc(CN2C(=O)c3ccccc3Sc3ccc(C(=O)NCCc4ccccc4)cc32)c1 | 1% | ?
CCc1ccc(-c2cc(C)no2)cc1S(=O)(=O)N1CCN(c2cccc(Cl)c2)CC1 | -3% | 25µM*
COC(=O)c1ccc(C(=O)OC)c(NS(=O)(=O)c2ccc(NC(C)=O)cc2)c1 | -10% | 10%
Cc1ccc(NC(=O)CC2Nc3ccccc3NC2=O)cc1C (stereo not given) | -12% | 0%
COc1ccc(S(=O)(=O)N(CC(=O)Nc2cccnc2)c2ccc(C)cc2)cc1OC | -3% | 2%
CC/C(=N/NC(=O)c1ccccc1)c1ccc(OCCN2CCOCC2)cc1 | 0% | 3%
Cc1cccc(C)c1Nc1sc(C(=O)c2ccccc2)c(N)c1C(=O)Nc1ccc(F)cc1 | -3% | ?
COc1ccc(C(C(=O)NC2CCCCC2)N(C(=O)CCl)c2ccc(Cl)cc2)cc1 (stereo not given) | 2% | ?
CCOP(=O)(OCC)C(Nc1ccccc1)c1ccc2c(c1)OCO2 (stereo not given) | 0% | 13µM*
COc1ccc(N2CCN(S(=O)(=O)c3ccc(C4CCCCC4)cc3)CC2)cc1 | 0% | 0%
COCCn1c(=NC(=O)CN2C(=O)CCC2=O)sc2cc(S(N)(=O)=O)ccc21 | -6% | 5%
COc1ccccc1Nc1nc(-c2sc(NC(=O)C(C)(C)C)nc2C)cs1 | -2% | -4%
Cc1cccc(N2C(=O)CC(NNc3nc4ccccc4s3)C2=O)c1 (stereo not given) | -1% | 0%
CC(=O)Nc1cccc(-c2csc(Nc3cc(C)ccn3)n2)c1 | -9% | 3%
COc1ccc(NS(=O)(=O)c2cc([N+](=O)[O-])ccc2N/N=C\c2c(C)[nH]c3ccccc23)cc1 | 2% | ?
O=C(NC1CCCC1)c1ccc2nc[nH]c2c1 | 1% | -5%
Cc1ccc(-c2nc(NC(=O)CSc3cc(C)c4ccccc4n3)ns2)cc1 | -2% | ?
COc1ccc(Nc2cc(C(=O)NCc3cccs3)c3ccccc3n2)cc1 | 1% | ?
O=c1oc2c(CN3CCOCC3)c(O)ccc2c2c1CCC2 | ? | -76%
O=C(/C=C/c1ccc2c(c1)OCO2)Nc1nc(-c2ccc(F)cc2F)cs1 | -5% | 7.9µM*
N#Cc1ccccc1Cn1c(SCC(=O)NCc2ccccc2)nc2ccccc21 | 0% | 10%
N#CCC(=N)N1CCN(c2cccc(Cl)c2)CC1 | 0% | 13µM*
O=C(Oc1ccccc1)N1CCC2(CCCN(Cc3nccs3)C2)CC1 | 0% | 21%
SMILES | Cruzain inh Det | Cruzain inh noDet
COc1cc2c(cc1NC(=O)CSc1nc3ccccc3[nH]1)oc1ccccc12 | 6% | 25µM*
CCCCC(=O)Nc1nnc(S(=O)(=O)N2CCCCCC2)s1 | -6% | 1%
O=C(Nc1ccc2c(c1)OCO2)c1ccc(N2CCCC2)c([N+](=O)[O-])c1 | -10% | 25µM*
O=C(/C=C/Nc1ccccc1F)c1ccc(Br)cc1 | -3% | ?
Cc1cccc(CNC(=O)C2CCC(CNS(=O)(=O)c3ccc4c(c3)CCCC(=O)N4)CC2)c1 (stereo not given) | 2% | 9%
CCCC(=O)OCCNc1cc(SCc2ccco2)c2nonc2c1[N+](=O)[O-] | 25µM* | -30%
CCC(C)c1ccccc1NC(=O)COC(=O)c1ccc2c(c1)S(=O)(=O)c1ccccc1C2=O (stereo not given) | -6% | 4%
C#CCSc1nc(-c2cccs2)ccc1C#N | -8% | -7%
Cc1ccc(-c2cc3nc(-c4ccc(Br)cc4)cc(N)n3n2)cc1 | 5% | 32µM*
CCOc1cccc(-c2nnc3sc(-c4cc(OC)c(OC)cc4OC)nn23)c1 | -4% | 0%
COC(=O)c1ccc(SC)cn1 | -2% | 14%
C=CCn1c(-c2cccc(OC)c2)nc2nc3ccccc3nc21 | -12% | 1%
Cc1ccc(N2CCN(C(=S)c3ccc(N(C)C)cc3)CC2)cc1 | -1% | 20µM*
O=C(Nc1nc(-c2cccs2)cs1)c1cc2ccccc2oc1=O | 0% | -1%
